BAZ2B inh – qHTS Assay for Inhibitors of BAZ2B; AlphaScreen BAZ2B-H3K14Ac peptide displacement; Potency, µM (titrated, usually from 114 µM), for inactives: at the top dose activity change, negative = inhibition, hits mostly inhibitors; 360,000 compounds, 4.4% hits; Bromodomain adjacent to zinc finger domain protein 2B (Homo sapiens), Q9UIF8; note: % is set by controls: 0 for no effect and ±100 for the full control effect; nearly all actives have a fitted effect of over 60% in size
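BAZ2B 50 nM plus b-H3(5-23)K14Ac 50 nM, PBS pH 7.4/0.01% Tween-20, 30 min RT; compound added (max 110 uM), 30 min RT; streptavidin donor/Ni-chelate acceptor beads 10 ug/mL final, 20 min dark; AlphaScreen read.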
HP1b chromo inh – HTS for Inhibitors of HP1-beta Chromodomain Interactions with Methylated Histone Tails; AID 540317, 2011; 390,000 compounds, 0.56% hits; Potency, µM (top dose mostly 114 µM), for inactives: top-dose activity change, negative = inhibition, usual class: inhibitors; AlphaScreen HP1-beta / biotin-H3K9me3 peptide binding; note: nearly all actives have a fitted effect of over 70% in size
Target sequence (P83916 whole entry, looked up): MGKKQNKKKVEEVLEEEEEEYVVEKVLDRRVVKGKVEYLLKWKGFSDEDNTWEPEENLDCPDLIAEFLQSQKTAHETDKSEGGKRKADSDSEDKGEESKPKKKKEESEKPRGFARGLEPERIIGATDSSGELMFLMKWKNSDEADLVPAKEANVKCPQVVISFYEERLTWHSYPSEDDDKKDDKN
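Compound inhibition of the preformed complex between 50 nM HP1-beta and 50 nM biotinylated H3K9me3 peptide was read by AlphaScreen. Buffer was PBS pH 7.4 with 0.01% Tween-20. Incubations ran 30 min at room temperature, with 10 ug/mL donor/acceptor beads.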
G9a inh – qHTS Assay for Inhibitors of Histone Lysine Methyltransferase G9a; Potency, µM (doses to about 102 µM), without a hit: at the top dose activity, negative = inhibition, hits mostly inhibitors; 350,000 compounds, 8.8% hits; G9a H3K9 monomethylation, AlphaScreen, 2 h; Histone-lysine N-methyltransferase EHMT2 (Homo sapiens), Q96KQ7; note: % is set by controls: 0 for no effect and ±100 for the full control effect; nearly all actives have a fitted effect of over 75% in size
Target sequence (Q96KQ7 913-1193 limits assumed): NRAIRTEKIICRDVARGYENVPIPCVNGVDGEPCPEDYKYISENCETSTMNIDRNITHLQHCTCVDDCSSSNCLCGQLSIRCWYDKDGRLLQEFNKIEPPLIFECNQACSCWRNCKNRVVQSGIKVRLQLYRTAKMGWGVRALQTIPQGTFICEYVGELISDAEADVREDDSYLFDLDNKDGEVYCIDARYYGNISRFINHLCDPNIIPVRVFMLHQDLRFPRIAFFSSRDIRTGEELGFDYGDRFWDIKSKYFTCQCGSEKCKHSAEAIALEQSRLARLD
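Chemiluminescent proximity detection of H3K9 monomethylation, read after 10 min bead incubation in the dark. Reaction: 20 nM G9a, 500 nM biotin-H3K9 peptide, 20 uM SAM cofactor, 2 h, room temperature, following 15 min enzyme-compound preincubation.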
Sfp PPTase inh – qHTS Assay for Inhibitors of Bacillus subtilis Sfp phosphopantetheinyl transferase (PPTase). Potency, µM, for inactives: largest response in the series, negative = inhibition, usual class: inhibitors. 310,000 compounds, 3.5% hits. 4'-phosphopantetheinyl transferase ffp (Bacillus subtilis), Q9F4F7. Biochemical Sfp PPTase activity, qHTS;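 note: the enzyme is Sfp with the accession as filed and its product quenches rhodamine fluorescence; 0% = enzyme reaction without inhibitor and -100% = no enzyme wells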
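Fluorescence-quenching assay with 15 nM Sfp, 5 uM rhodamine-CoA and 12.5 uM BHQ-2-labelled ybbR peptide in pH 7.6 Hepes/MgCl2 buffer. Enzyme was pre-incubated with compound for 15 min at room temperature. Rate was taken from the 30-min fluorescence change (525/598 nm).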
JMJD2A Tudor inh – qHTS Assay for Inhibitors of JMJD2A-Tudor Domain; Lysine-specific demethylase 4A (Homo sapiens), O75164; AlphaScreen JMJD2A-Tudor / H3K4me3 peptide binding; Potency, µM (doses to about 114 µM), inactives show at the highest dose activity change, negative = inhibition, hits mostly inhibitors; 390,000 compounds, 4.4% hits; AID 504339, 2011; note: % is set by controls: 0 for no effect and ±100 for the full control effect; nearly all actives have a fitted effect of over 50% in size
L3MBTL1 inh – qHTS Assay for the Inhibitors of L3MBTL1; AlphaScreen L3MBTL1–H3K9me1 peptide binding; Potency, µM (series often up to 57.1 µM), inactives show at the highest dose activity, negative = inhibition, usual class: inhibitors; 230,000 compounds, 0.66% hits; AID 485360, 2010; note: % is set by controls: 0 for no effect and ±100 for the full control effect; nearly all actives have a fitted effect of over 60% in size
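AlphaScreen assay: L3MBTL1 (50 nM final) was preincubated 30 min at room temperature with biotinylated H3(1-15)K9me1 peptide (75 nM final), then 30 min with library compounds; streptavidin donor and nickel chelate acceptor beads (10 ug/mL final) added, 30 min dark.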
An asterisk follows results filed as active; ! = not confirmed by another sample; [ ] = remark or other dose. Rows were chosen to be rich in hits. Some 12% of all compounds tested hit in one or more screens of this group. Calls come from the whole dose curve; as a rule, active = well fitted curve in the direction sought with a large enough effect; inconclusive = small, poorly fitted or top-dose-only effect, or another doubt; inactive = no such curve, though single readings can be large; an effect the other way counts as inactive or inconclusive. Potency is the fitted concentration of half-maximal effect.

How did Cc1ccc(NC(=O)CSc2nc3ccccc3c(=O)n2Cc2cccs2)cc1 do in these assays?
BAZ2B inh: -9%; HP1b chromo inh: 33%; G9a inh: 29%[59 µM]; Sfp PPTase inh: 14%; JMJD2A Tudor inh: -1%; L3MBTL1 inh: 2%

Results for O=C1c2ccccc2S(=O)(=O)N1Cc1nnc(-c2ccccc2Br)o1 ?
BAZ2B inh: -2%; HP1b chromo inh: 51%; G9a inh: inconclusive; Sfp PPTase inh: 16%; JMJD2A Tudor inh: -6%; L3MBTL1 inh: 0%

How did O=C(C/C=N\OCc1ccc([N+](=O)[O-])cc1)Nc1ccc(Cl)cc1 do in these assays?
BAZ2B inh: -5%; HP1b chromo inh: 4%; G9a inh: 4%; Sfp PPTase inh: -7%; JMJD2A Tudor inh: -24%; L3MBTL1 inh: -6%

What do the screens show for `Cc1cccc(NC(=O)C(NS(=O)(=O)c2ccc3c(c2)CCC(=O)N3)c2ccccc2)n1` (stereo not drawn)?
BAZ2B inh: 1%; HP1b chromo inh: 25%; G9a inh: 22µM*; Sfp PPTase inh: -29%; JMJD2A Tudor inh: inconclusive; L3MBTL1 inh: 2%

What do the screens show for `Cc1c(C)n(CC(O)CN2CCN(C)CC2)c2ccccc12` (stereo not drawn)?
BAZ2B inh: -35%; HP1b chromo inh: 4%[57 µM]; G9a inh: inconclusive; Sfp PPTase inh: 2%; JMJD2A Tudor inh: -31%

How did COc1ccc(N2C(=O)CC(Sc3nnnn3-c3ccc(F)cc3)C2=O)cc1 (stereo not drawn) do in these assays?
BAZ2B inh: -22%; HP1b chromo inh: 73%; G9a inh: inconclusive; Sfp PPTase inh: 16µM*; JMJD2A Tudor inh: -9%; L3MBTL1 inh: 20%

How did COc1ccc(CN2CCC(Cc3ccccc3)CC2)cc1OC do in these assays?
BAZ2B inh: inconclusive; HP1b chromo inh: inconclusive; G9a inh: 50µM*; Sfp PPTase inh: -2%; JMJD2A Tudor inh: 20µM*; L3MBTL1 inh: -5%

Results for Cc1ccc(C(C)C)c(OCC(=O)Nc2ccc3c(c2)nc(CN2CCCC2)n3C)c1 ?
BAZ2B inh: 11µM*; HP1b chromo inh: 20%; G9a inh: 45µM*; Sfp PPTase inh: inconclusive; JMJD2A Tudor inh: inconclusive

Results for CCn1cc(C(=O)OCC(=O)Nc2ccc(F)cc2F)c(=O)c2ccc(C)nc21 ?
BAZ2B inh: -6%; HP1b chromo inh: 46%; G9a inh: inconclusive; JMJD2A Tudor inh: -16%

What do the screens show for `CC(=O)c1sc(NC(=O)C2CC(=O)N(Cc3ccccc3)C2)nc1-c1ccccc1` (stereo not drawn)?
BAZ2B inh: -6%; HP1b chromo inh: -8%; G9a inh: 56µM*; JMJD2A Tudor inh: -33%; L3MBTL1 inh: -2%

Results for COc1cccc(/C=N/NC(=O)C(=O)N2CCCCCC2)c1O ?
BAZ2B inh: 79µM*; HP1b chromo inh: 43%; Sfp PPTase inh: 11%; JMJD2A Tudor inh: 79µM*

What do the screens show for `O=C(O)c1ccccc1NC(=O)C(c1ccccc1)c1ccccc1`?
HP1b chromo inh: 16%; JMJD2A Tudor inh: -1%

How did S=C(NCc1ccco1)Nc1cc(-c2ccccc2)[nH]n1 do in these assays?
BAZ2B inh: 40µM*; HP1b chromo inh: inconclusive; G9a inh: -151%[59 µM]; Sfp PPTase inh: 1%; JMJD2A Tudor inh: inconclusive; L3MBTL1 inh: -20%

Results for FC(F)(F)c1cccc(NC(=S)N(CCCN2CCCC2)Cc2cccn2Cc2ccc(Cl)cc2)c1 ?
BAZ2B inh: -30%; HP1b chromo inh: 4%; G9a inh: 45µM*; Sfp PPTase inh: 56µM*; JMJD2A Tudor inh: inconclusive

How did Cc1ccc(C(=O)N[C@@H](Cc2ccccc2)C(=O)N2CCC3(CC2)NCCc2[nH]cnc23)cc1C do in these assays?
BAZ2B inh: -30%; HP1b chromo inh: 41%; G9a inh: 79µM*; Sfp PPTase inh: 6%; JMJD2A Tudor inh: 24%

Source: PubChem BioAssay
